# What was measured:
# Assay type in all cases: functional
# Plasmodium falciparum [1] = assay: GSK_TCMDC: Inhibition of Plasmodium falciparum 3D7 in whole red blood cells, using parasite LDH activity as an index of growth. Test compounds present at 2uM
# Plasmodium falciparum [2] = assay: GSK_TCMDC: Inhibition of Plasmodium falciparum Dd2 in whole red blood cells, using parasite LDH activity as an index of growth. Test compounds present at 2uM
# HepG2 = assay: GSK_TCMDC: Percent inhibition of human HepG2 cell line. Test compounds present at 10uM.
SMILES,Inhibition (Plasmodium falciparum [1]) [%],Inhibition (Plasmodium falciparum [2]) [%],Inhibition (HepG2) [%]
CCN1CCN(c2cc(C)c3cc(NC(=O)c4cc(OC)cc(OC)c4)ccc3n2)CC1,100,90,0
NS(=O)(=O)NCCCN1CCN(c2ccccc2)CC1,90,73,2
COc1cccc(CCc2nc3c(N4CCC(Cc5ccccc5)CC4)cccc3n2CC2CNCCO2)c1.O=C(O)C(F)(F)F (stereo unspecified),94,96,4
Cc1cc(Cc2ccc(S(=O)(=O)c3cc4c(cc3O)CCN(C)CC4)cc2)ccc1Cl.Cl,96,12,7
CN1CCN(Cc2ccc(OCc3cccc(COc4ccc(CN5CCN(C)CC5)cc4I)c3)c(I)c2)CC1.Cl,92,69,93
O=C(Nc1cccc(-c2nn3ccccc3c2-c2ccnc(Nc3cccc(C(F)(F)F)c3)n2)c1)c1c(F)cccc1F,97,91,43
CC(=O)Nc1ccc(Nc2cc(C)nc(Nc3ccc(NC(C)=O)cc3)n2)cc1,99,65,4
Nc1cccc(CNCc2cccc(-c3ccc(-c4nc5ccccc5[nH]4)s3)c2)c1.O=C(O)C(F)(F)F,100,90,8
O=C(Cn1c(CCc2cccc(F)c2F)nc(=O)c2ccccc21)N(CCN1CCCC1)Cc1ccc(-c2ccc(C(F)(F)F)cc2)cc1.O=C(O)C(O)C(O)C(=O)O,100,37,63
O=C1C[C@@H]([S+]([O-])Cc2nccs2)N1CCOCCCCCCc1ccc(Cl)cc1 (stereo partly specified),91,0,0
O=C(Nc1ccc2c(c1)CCN2C1CCN(Cc2cc(F)cc(F)c2F)C1)c1ccco1 (stereo unspecified),96,95,0
CCOc1cc2ncnc(Nc3ccc(OCc4ccccc4Br)c(OC)c3)c2cc1OCC.Cl,100,82,1
CC(NC(=O)c1ccc(O)c(-c2ccc(Cl)c(Cl)c2)c1)C(=O)NCCN1CCCC1 (stereo unspecified),99,9,0
CCCNCc1ccc(-c2ccc(CN(Cc3ccc4c(c3)OCO4)C(=O)Cc3cccnc3)cc2)nc1.O=C(O)C(F)(F)F,94,53,16
CS(=O)(=O)O.FC(F)(F)COc1ccc2ccccc2c1CNCCCCCCNCc1c(OCC(F)(F)F)ccc2ccccc12,100,95,99
CCn1ccc2c(N3CCCC3=O)cc(C(=O)N[C@@H](Cc3ccccc3)[C@H](O)CNCc3cccc(OC)c3)cc21,94,92,4
O=C(Nc1cccc(CN2CCCN(Cc3ccc(F)cc3)CC2)c1)c1ccc(Cl)c(Cl)c1.O=C(O)C(F)(F)F,95,17,27
COc1cccc(Nc2nc(Nc3cccc(C#N)c3)cc(-c3ccncc3)n2)c1,100,46,28
FC(F)(F)CNc1nc(Nc2ccc3ncccc3c2)nc2[nH]ccc12.O=C(O)C(F)(F)F,87,83,37
COc1ccc2nccc([C@@H](O)CN3CCC(NCc4nc5c(C#N)cccc5[nH]4)CC3)c2c1.O=C(O)C(=O)O,96,9,0
Cc1ccccc1C1CCN(C2CCC(NC(=O)/C=C/c3cc(F)ccc3C(F)(F)F)CC2)CC1 (stereo unspecified),98,25,90
CCn1c(-c2nonc2N)nc2c(-c3cccc(NC(=O)Nc4ccccc4OC)c3)ncc(OCCCN)c21.O=C(O)C(F)(F)F,92,58,84
CC(C)c1ccc(CN2CCC(CNC(=O)c3cc(-c4cccc(F)c4)cs3)C2)cc1.O=C(O)C(F)(F)F (stereo unspecified),100,46,59
CS(=O)(=O)c1ccccc1CNC(=O)c1ccc(-c2ccc(-c3nc4cc(C(F)(F)F)ccc4[nH]3)s2)cc1,96,76,90
CCC1(CC)N=C(N)N=C(N)C1c1ccc(Cl)c(Cl)c1.Cl (stereo unspecified),98,20,0
CN1CCCC1CCNCc1cccc(-c2cnc(N3CCCC(C)(C)C3)nc2)c1 (stereo unspecified),98,95,99
Cc1ccc(C(O)CNc2ccnc(Nc3cccc(-c4csc(C)n4)c3)n2)cc1 (stereo unspecified),92,31,17

# From ChEMBL document CHEMBL1157539, “Thousands of chemical starting points for antimalarial lead identification” (Nature, 2010)
